Measured values published in the supplement of paper PMC10849652.
About 7,900 targets were measured; listed, in parts, are those with a hit and a random draw of the rest. About 0.6% of all pairs of compound and target were hits.

Tests used:
Assay in all cases: log2 fold change, soluble protein after heating vs DMSO (PISA); higher = thermal stabilisation; K562 cells, 10 uM, 30 min; active = over 0.2 and 3.5 SD of the protein, either way, in both replicates (recomputed)
[1] = compound: C1=CC=C(C=C1)[C@H](COC2=CC3=C(C=C2)NC(=O)N3)NC(=O)C4=CC=CN(C4=O)CC5=CC(=C(C=C5)F)F
Method in brief: (§1)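 Aliquots of K562 cells (2×10^6 cells/mL) treated with 10 μM compound for 30 min were heated for 3 min over 48°C-58°C. After pooling and extraction in PBS with 0.5% NP-40 at 4°C, soluble protein from a 21,000xg, 90 min spin was quantified by TMTpro 16plex LC-MS/MS with channel sums equalised. Thermal stability is expressed against control samples, from duplicates, as a log2 fold change.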

[2] = compound: CC1=C(SC2=C1C(=N[C@H](C3=NN=C(N32)C)CC(=O)N)C4=CC=C(C=C4)Cl)C
Method in brief: as §1

[3] = compound: CC1=C2C(=CC=C1)N=C(N(C2=O)C3=CC=CC=C3C)CN4C=NC5=C(N=CN=C54)N
Method in brief: as §1

[4] = compound: Cc1sc2c(c1C)C(c1ccc(Cl)cc1)=N[C@@H](CC(=O)OC(C)(C)C)c1nnc(C)n1-2
Method in brief: as §1

[5] = compound: c1ccc([C@@H]2C[C@H]2NC2CCNCC2)cc1
Method in brief: as §1

Measured: log2 fold change

TMEM120A (UniProt Q9BXJ8)
inactive: [1] -0.126 | [2] 0.056 | [3] 0.012 | [4] -0.11 | [5] -0.049

TMEM192 (UniProt Q8IY95)
Sequence of UniProt Q8IY95 (Q8IY95 whole entry, looked up): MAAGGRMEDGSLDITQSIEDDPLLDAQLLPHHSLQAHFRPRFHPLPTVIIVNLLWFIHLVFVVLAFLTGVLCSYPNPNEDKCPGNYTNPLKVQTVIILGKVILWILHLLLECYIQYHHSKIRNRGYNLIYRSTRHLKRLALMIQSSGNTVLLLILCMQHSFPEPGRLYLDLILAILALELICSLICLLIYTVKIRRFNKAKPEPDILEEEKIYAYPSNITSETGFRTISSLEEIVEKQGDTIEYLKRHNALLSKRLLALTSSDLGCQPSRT
inactive: [1] 0.02 | [2] -0.03 | [3] 0.018 | [4] -0.024 | [5] 0.032

TOM1 isoform 2 (UniProt O60784)
Sequence of UniProt O60784 (O60784 whole entry, looked up): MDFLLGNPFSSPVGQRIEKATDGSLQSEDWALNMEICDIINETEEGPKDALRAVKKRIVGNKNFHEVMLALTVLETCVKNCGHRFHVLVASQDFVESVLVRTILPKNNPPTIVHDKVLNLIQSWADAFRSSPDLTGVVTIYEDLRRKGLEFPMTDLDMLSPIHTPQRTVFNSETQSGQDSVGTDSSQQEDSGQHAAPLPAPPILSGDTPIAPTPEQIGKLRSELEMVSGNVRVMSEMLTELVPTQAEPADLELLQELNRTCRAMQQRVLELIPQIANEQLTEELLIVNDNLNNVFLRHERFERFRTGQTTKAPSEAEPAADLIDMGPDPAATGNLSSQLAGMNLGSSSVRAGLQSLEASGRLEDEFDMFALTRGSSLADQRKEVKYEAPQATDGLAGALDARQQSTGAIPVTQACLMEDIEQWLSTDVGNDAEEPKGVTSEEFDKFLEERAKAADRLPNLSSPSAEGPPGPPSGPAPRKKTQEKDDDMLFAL
inactive: [1] 0.044 | [2] 0.001 | [3] -0.074 | [4] 0.046 | [5] 0.008

VPS16 (UniProt Q9H269)
inactive: [1] -0.188 | [2] 0.048 | [3] 0.106 | [4] -0.021 | [5] -0.038

VPS72 isoform 2 (UniProt Q15906)
inactive: [1] 0.123 | [2] -0.106 | [3] 0.055 | [4] 0.05 | [5] -0.013

UHRF1BP1 (UniProt Q6BDS2)
inactive: [1] -0.01 | [2] 0.109 | [3] 0.006 | [4] -0.001 | [5] -0.007

XPOT (UniProt O43592)
inactive: [1] -0.028 | [2] 0.06 | [3] 0.083 | [4] -0.002 | [5] -0.001

VDAC1 (UniProt P21796)
Sequence of UniProt P21796 (P21796 whole entry, looked up): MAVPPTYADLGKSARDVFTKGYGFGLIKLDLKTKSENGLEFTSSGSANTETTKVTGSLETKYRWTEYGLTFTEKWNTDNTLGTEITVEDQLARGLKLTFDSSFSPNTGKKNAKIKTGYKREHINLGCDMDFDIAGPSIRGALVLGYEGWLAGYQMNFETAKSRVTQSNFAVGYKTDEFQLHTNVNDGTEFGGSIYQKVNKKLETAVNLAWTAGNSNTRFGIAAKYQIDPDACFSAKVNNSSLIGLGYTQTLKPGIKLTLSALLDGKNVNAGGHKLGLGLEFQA
inactive: [1] 0.047 | [2] 0.008 | [3] -0.024 | [4] -0.007 | [5] 0.026

TRAPPC6B (UniProt Q86SZ2)
inactive: [1] -0.007 | [2] 0.061 | [3] 0.048 | [4] -0.033 | [5] -0.013

USP7 (UniProt Q93009)
inactive: [1] -0.165 | [2] 0.026 | [3] 0.09 | [4] -0.01 | [5] -0.062

WDR7 (UniProt Q9Y4E6)
inactive: [1] -0.037 | [2] 0.013 | [3] -0.068 | [4] -0.131 | [5] -0.093

USP48 isoform 8 (UniProt Q86UV5)
inactive: [1] -0.073 | [2] 0.106 | [3] 0.191 | [4] -0.012 | [5] 0.119

VAMP7 (UniProt P51809)
inactive: [1] 0.007 | [2] 0.044 | [3] 0.077 | [4] -0.047 | [5] 0.015

UPF3B (UniProt Q9BZI7)
inactive: [1] 0.259 | [2] -0.211 | [3] -0.161 | [4] 0.363 | [5] -0.001

USP24 (UniProt Q9UPU5)
inactive: [1] 0.114 | [2] 0.02 | [3] 0.105 | [4] -0.198 | [5] -0.033

TYW1 (UniProt Q9NV66)
inactive: [1] 0.017 | [2] -0.022 | [3] 0.039 | [4] -0.005 | [5] -0.091

TMEM208 (UniProt Q9BTX3)
Sequence of UniProt Q9BTX3 (Q9BTX3 whole entry, looked up): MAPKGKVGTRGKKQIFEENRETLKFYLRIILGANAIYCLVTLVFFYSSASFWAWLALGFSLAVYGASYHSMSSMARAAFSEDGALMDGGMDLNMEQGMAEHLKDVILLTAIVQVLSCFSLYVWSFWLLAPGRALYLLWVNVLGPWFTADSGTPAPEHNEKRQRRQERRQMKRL
inactive: [1] -0.101 | [2] 0.02 | [3] 0.088 | [4] -0.14 | [5] 0.031

UBE2J2 isoform 3 (UniProt Q8N2K1)
inactive: [1] 0.003 | [2] 0.078 | [3] -0.106 | [4] -0.014 | [5] -0.144

TRABD (UniProt Q9H4I3)
inactive: [1] 0.005 | [2] -0.034 | [3] -0.054 | [4] 0.027 | [5] -0.054

WDR4 (UniProt P57081)
inactive: [1] -0.074 | [2] 0.048 | [3] -0.004 | [4] -0.025 | [5] -0.008

U2AF2 (UniProt P26368)
Sequence of UniProt P26368 (P26368 whole entry, looked up): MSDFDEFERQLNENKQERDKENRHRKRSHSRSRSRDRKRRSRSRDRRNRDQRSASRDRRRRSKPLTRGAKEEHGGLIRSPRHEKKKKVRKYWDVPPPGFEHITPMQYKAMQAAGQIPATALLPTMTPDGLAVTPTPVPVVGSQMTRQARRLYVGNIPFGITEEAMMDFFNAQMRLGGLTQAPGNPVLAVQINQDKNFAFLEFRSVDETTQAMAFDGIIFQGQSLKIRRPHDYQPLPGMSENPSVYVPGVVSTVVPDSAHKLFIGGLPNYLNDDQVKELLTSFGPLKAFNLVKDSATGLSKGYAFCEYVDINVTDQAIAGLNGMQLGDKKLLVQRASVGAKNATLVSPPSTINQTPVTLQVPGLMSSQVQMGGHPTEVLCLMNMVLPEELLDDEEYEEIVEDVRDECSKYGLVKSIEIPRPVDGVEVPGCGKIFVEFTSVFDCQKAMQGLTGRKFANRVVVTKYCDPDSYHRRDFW
inactive: [1] -0.004 | [2] 0.057 | [3] 0.045 | [4] 0.044 | [5] 0.005

TOMM5 isoform 2 (UniProt Q8N4H5)
inactive: [1] 0.034 | [2] 0.047 | [3] -0.032 | [4] -0.029 | [5] 0.005

UBA52 (UniProt P62987)
inactive: [1] 0.088 | [2] -0.301 | [3] -0.569 | [4] 0.265 | [5] 0.193

TNPO2 (UniProt O14787)
Sequence of UniProt O14787 (O14787 whole entry, looked up): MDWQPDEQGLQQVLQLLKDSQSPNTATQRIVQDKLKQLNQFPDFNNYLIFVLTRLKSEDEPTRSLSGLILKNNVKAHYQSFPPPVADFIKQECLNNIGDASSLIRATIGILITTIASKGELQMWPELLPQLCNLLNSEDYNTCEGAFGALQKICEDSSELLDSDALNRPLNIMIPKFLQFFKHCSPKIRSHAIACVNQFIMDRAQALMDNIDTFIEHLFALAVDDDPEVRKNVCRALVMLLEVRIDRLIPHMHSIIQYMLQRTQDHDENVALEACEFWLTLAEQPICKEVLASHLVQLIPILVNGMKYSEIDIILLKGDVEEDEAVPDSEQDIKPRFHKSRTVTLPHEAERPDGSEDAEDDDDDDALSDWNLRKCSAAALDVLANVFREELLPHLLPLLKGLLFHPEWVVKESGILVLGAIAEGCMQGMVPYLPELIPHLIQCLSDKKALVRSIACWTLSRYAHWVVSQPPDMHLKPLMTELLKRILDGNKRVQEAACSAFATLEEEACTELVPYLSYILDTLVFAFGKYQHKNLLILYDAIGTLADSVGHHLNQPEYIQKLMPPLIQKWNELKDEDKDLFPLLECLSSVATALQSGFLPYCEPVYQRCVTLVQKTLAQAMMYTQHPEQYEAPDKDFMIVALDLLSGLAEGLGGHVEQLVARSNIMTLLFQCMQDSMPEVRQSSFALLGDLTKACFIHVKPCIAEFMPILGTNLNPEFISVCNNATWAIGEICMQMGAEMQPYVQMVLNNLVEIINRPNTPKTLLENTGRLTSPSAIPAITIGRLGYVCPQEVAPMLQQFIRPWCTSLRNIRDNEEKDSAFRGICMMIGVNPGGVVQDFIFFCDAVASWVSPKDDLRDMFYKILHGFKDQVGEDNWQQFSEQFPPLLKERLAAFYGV
inactive: [1] -0.067 | [2] 0.03 | [3] 0.158 | [4] -0.051 | [5] -0.005

TPR (UniProt P12270)
inactive: [1] 0.053 | [2] 0.014 | [3] 0.001 | [4] 0.083 | [5] 0.043

TOM1L1 (UniProt O75674)
inactive: [1] -0.019 | [2] 0.045 | [3] 0.034 | [4] 0.009 | [5] 0.023

U2AF1 isoform 2 (UniProt Q01081)
inactive: [1] 0.021 | [2] 0.03 | [3] 0.11 | [4] -0.02 | [5] 0.035

TRIP10 isoform 2 (UniProt Q15642)
Sequence of UniProt Q15642 (Q15642 whole entry, looked up): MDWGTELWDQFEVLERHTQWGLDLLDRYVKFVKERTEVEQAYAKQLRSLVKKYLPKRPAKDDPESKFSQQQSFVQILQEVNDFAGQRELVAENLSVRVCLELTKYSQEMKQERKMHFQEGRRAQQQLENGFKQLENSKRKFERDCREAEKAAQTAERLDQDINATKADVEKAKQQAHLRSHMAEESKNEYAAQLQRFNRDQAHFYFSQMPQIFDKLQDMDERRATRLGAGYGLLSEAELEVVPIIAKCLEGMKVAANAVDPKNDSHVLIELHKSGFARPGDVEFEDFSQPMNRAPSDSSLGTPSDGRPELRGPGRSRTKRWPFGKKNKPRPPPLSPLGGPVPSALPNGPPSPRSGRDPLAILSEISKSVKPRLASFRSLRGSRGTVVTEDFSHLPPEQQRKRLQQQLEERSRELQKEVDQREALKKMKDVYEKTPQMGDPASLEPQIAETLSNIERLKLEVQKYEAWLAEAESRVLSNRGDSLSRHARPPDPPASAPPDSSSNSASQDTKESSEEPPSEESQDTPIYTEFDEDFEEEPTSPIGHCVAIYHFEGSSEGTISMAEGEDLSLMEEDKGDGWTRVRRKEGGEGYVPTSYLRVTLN
inactive: [1] -0.039 | [2] 0.085 | [3] 0.222 | [4] 0.03 | [5] -0.026

VRK1 (UniProt Q99986)
inactive: [1] -0.13 | [2] 0.02 | [3] 0.178 | [4] -0.019 | [5] -0.136

TOE1 (UniProt Q96GM8)
inactive: [1] 0.049 | [2] -0.036 | [3] -0.095 | [4] 0.065 | [5] 0.014

TUBAL3 (UniProt A6NHL2)
inactive: [1] -0.196 | [2] -0.012 | [3] 0.096 | [4] -0.051 | [5] 0.029

TMEM63B (UniProt Q5T3F8)
inactive: [1] 0.059 | [2] -0.005 | [3] -0.099 | [4] -0.036 | [5] -0.04

WAPL isoform 3 (UniProt Q7Z5K2)
inactive: [1] -0.116 | [2] 0.021 | [3] 0.138 | [4] -0.08 | [5] 0.095

USO1 isoform 2 (UniProt O60763)
inactive: [1] -0.007 | [2] 0.012 | [3] 0.028 | [4] 0.012 | [5] 0.048

USP15 (UniProt Q9Y4E8)
inactive: [1] -0.038 | [2] 0.035 | [3] 0.059 | [4] 0.008 | [5] -0.016

TMEM106B (UniProt Q9NUM4)
Sequence of UniProt Q9NUM4 (Q9NUM4 whole entry, looked up): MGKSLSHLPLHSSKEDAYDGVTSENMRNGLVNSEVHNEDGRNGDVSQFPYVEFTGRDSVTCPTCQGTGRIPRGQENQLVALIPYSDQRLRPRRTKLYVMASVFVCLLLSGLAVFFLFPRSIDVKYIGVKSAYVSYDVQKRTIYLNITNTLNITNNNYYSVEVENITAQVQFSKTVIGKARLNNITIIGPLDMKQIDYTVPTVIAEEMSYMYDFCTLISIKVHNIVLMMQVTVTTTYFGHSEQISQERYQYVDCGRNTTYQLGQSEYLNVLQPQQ
inactive: [1] 0.039 | [2] -0.022 | [3] -0.008 | [4] -0.097 | [5] 0.034

UBE4B isoform 4 (UniProt O95155)
Sequence of UniProt O95155 (O95155 whole entry, looked up): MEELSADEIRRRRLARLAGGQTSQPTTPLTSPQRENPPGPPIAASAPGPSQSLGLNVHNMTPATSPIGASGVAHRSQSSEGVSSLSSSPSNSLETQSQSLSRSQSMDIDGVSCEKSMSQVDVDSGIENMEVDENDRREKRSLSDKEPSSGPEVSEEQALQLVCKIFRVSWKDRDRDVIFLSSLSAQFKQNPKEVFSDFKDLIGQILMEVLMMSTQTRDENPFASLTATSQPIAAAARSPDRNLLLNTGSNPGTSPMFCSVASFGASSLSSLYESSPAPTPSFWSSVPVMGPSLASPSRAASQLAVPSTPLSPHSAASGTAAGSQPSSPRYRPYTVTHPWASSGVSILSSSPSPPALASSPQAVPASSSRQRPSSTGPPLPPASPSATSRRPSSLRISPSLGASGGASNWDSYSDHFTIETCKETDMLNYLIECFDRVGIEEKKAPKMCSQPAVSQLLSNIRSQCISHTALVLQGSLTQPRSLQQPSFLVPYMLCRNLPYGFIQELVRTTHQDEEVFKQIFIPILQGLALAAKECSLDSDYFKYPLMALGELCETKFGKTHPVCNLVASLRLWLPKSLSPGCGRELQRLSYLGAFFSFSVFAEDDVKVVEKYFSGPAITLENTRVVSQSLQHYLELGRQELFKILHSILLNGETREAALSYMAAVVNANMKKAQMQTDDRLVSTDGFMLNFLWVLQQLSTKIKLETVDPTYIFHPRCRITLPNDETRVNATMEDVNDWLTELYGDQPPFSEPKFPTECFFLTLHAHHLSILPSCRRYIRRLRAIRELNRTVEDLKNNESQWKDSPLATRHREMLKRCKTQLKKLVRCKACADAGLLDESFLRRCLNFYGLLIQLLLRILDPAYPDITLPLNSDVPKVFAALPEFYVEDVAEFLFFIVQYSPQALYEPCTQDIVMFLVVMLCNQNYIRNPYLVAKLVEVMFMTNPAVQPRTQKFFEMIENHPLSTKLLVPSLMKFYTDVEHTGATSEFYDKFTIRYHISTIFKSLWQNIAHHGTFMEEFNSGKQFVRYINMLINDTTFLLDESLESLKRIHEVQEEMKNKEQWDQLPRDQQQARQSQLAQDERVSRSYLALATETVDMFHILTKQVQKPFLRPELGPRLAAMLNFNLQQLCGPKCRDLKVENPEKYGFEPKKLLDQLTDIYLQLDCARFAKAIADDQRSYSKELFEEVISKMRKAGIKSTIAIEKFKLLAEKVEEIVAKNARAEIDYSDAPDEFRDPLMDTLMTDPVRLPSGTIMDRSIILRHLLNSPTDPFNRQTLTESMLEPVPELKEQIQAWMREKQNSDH
inactive: [1] -0.019 | [2] 0.03 | [3] 0.019 | [4] 0.006 | [5] -0.003

VPS8 (UniProt Q8N3P4)
inactive: [1] -0.08 | [2] 0.106 | [3] 0.042 | [4] -0.034 | [5] 0.017

TMEM173 (UniProt Q86WV6)
inactive: [1] -0.035 | [2] 0.045 | [3] 0.086 | [4] -0.099 | [5] -0.005

WRB (UniProt O00258)
Sequence of UniProt O00258 (O00258 whole entry, looked up): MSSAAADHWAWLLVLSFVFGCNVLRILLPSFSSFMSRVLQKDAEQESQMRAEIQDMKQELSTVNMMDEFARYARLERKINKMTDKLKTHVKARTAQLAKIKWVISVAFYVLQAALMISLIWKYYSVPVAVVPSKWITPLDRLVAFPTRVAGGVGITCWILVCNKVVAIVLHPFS
inactive: [1] 0.002 | [2] -0.007 | [3] -0.015 | [4] 0.005 | [5] 0.01

UBA1 (UniProt P22314)
inactive: [1] -0.162 | [2] 0.044 | [3] 0.134 | [4] 0.044 | [5] -0.08
